Source: publication PMC4336329 (PLoS ONE, 2015)
Out of some 310,000 compounds screened, about 14,000 (4.5%) showed an effect of 50% or more. The effect is printed as a negative number. Shown is part of a subset that was picked to be rich in strong results.

Target: human ether-à-go-go-related gene (hERG) potassium channel (human, UniProt Q12809)
Assay: primary screen, population patch clamp on CHO cells stably expressing hERG; higher = less effect of the substance
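Further: peak tail current of the secondary pulse compared with the same well before compound.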

human ether-à-go-go-related gene (hERG) potassium channel, sequence (Q12809 whole entry, looked up): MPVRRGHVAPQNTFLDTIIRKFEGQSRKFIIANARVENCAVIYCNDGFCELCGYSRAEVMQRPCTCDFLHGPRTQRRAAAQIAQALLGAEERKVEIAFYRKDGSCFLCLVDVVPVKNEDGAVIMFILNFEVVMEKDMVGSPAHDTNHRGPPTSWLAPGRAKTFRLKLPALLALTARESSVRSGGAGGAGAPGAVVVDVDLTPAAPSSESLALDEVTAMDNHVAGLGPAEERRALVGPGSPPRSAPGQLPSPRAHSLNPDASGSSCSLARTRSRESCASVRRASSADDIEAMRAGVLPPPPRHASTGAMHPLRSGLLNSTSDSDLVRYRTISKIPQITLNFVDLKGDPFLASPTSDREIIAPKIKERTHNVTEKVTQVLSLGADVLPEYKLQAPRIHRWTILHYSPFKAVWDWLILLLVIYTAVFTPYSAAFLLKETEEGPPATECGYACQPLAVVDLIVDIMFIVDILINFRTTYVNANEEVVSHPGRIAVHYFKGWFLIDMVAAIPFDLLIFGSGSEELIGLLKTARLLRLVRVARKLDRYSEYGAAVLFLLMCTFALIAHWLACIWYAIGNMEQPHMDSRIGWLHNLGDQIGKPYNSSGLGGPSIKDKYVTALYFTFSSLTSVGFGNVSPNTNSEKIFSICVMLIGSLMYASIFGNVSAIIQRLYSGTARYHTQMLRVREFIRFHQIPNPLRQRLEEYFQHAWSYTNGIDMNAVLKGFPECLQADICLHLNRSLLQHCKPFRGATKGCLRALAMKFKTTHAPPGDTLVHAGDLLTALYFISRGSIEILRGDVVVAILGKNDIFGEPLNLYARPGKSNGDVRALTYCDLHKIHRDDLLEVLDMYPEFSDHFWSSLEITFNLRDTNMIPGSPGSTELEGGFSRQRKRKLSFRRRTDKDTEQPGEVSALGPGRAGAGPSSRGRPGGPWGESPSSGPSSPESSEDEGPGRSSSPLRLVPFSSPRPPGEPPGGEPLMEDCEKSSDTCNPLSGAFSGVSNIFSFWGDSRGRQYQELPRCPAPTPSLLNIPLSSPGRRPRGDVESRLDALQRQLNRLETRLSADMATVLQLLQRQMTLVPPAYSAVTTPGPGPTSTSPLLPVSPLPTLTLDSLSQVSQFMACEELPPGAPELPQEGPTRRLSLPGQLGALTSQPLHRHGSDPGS

| SMILES | hERG current change (%, negative = inhibition) at 10uM |
| --- | --- |
| CCOc1cc(/C=C/C(=O)N(CC)CC(=O)NCc2cccs2)cc(Cl)c1OC | -27.7% |
| COc1ccc(-c2cc(C(=O)c3c(N)n(C)c(=O)n(C)c3=O)c3ccccc3n2)cc1 | -15.5% |
| CC(=O)Nc1ccc(NC(=O)C2CCCN(S(=O)(=O)c3ccc(-n4cnnn4)cc3)C2)cc1 (stereo not drawn) | 0.72% |
| Cc1ccc(OCC(=O)N(C)CC(=O)Nc2ccc(Cl)c(C(F)(F)F)c2)c([N+](=O)[O-])n1 | -54.8% |
| Cc1ccc(C)c(N2CCN(C(=O)c3ccc(N4CCOCC4)c([N+](=O)[O-])c3)CC2)c1 | -21.2% |
| O=S(=O)(NCC(c1ccccc1)N1CCC(O)CC1)c1ccc(Cl)cc1 (stereo not drawn) | -19.6% |
| COC(=O)[C@@]1(Cc2ccc(F)cc2)[C@H]2c3cc(C(=O)N4CCCC4)n(CCc4ccccn4)c3C[C@H]2CN1C(=O)c1ccccc1 | -64.1% |
| NC(=O)CCn1c(C(=O)c2cccc([N+](=O)[O-])c2)c2ccccc2[n+]1[O-] | 4.25% |
| Cc1ccc(COCCN2CCN(S(=O)(=O)c3ccc(C)cc3)CCC2=O)cc1 | 6.17% |
| c1nc(N2CCCC2)c2[nH]cnc2n1 | -3.15% |
| COC(=O)c1ccccc1NC(=O)CSc1nnc(-c2cccc(NC(C)=O)c2)n1C | -3.68% |
| COc1ccc(C2c3ccc(O)cc3Oc3ncn4nc(-c5ccccn5)nc4c32)cc1 (stereo not drawn) | 17.9% |
| O=C(c1cc2ccccc2o1)N1CCN(c2cccc(C(F)(F)F)c2)CC1 | 3.21% |
| O=C(c1ccco1)N1CCN(CC(O)COc2ccc3oc4ccccc4c3c2)CC1 (stereo not drawn) | -66.4% |
| O=C(NCCS(=O)(=O)N1CCN(c2cccc(Cl)c2)CC1)C1CCCC1 | -79% |
| COc1ccc(C(=O)N2CCN(C3CCC(c4ccccc4)CC3)CC2)cc1OC (stereo not drawn) | -69.9% |
| S=C1NCN(Cc2cccnc2)CN1Cc1ccccc1 | 22.8% |
| Br.CCCCCCCCCCCCn1ccc(=N)cc1 | -60.2% |
| O=C(NCc1ccccc1Cl)C1CCCN(c2ncnc3c2nc2n3CCCCC2)C1 (stereo not drawn) | -60.8% |
| CCN1CCCC1CNC(=O)c1cc2c(-c3cccc(OC)c3)nn(C)c2s1 (stereo not drawn) | -46.3% |
| COc1ccc(-c2ccc(N(C)C)cc2)cc1[C@H]1[C@H]2C=CC[C@@H](C)[C@@H]2C(=O)N1Cc1ccccc1 | 10.1% |
| O=C1C2CCCN2C(=O)N1CCCCN1CCN(c2cccc(Cl)c2)CC1 (stereo not drawn) | -65.6% |
| CCN1CCN(Cc2cc(=O)oc3ccc(C)cc23)CC1 | -3.04% |

| SMILES | hERG current change (%, negative = inhibition) at 10uM |
| --- | --- |
| O=C(c1ccccc1)c1cccn1CC(=O)N1CCN(c2ccccc2)CC1 | -9.33% |
| O=[N+]([O-])c1ccc(Oc2ccc(/C=N/O)cc2)nc1 | 0.3% |
| CCOC(=O)c1ccc(N2Cc3ccccc3C2=NC(=O)c2cccc([N+](=O)[O-])c2)cc1 | 10.7% |
| Cc1cc(NC(=O)CN2CCCCC2)n(-c2ccccc2)n1 | 6.65% |
| CCOc1ccc(N(CC(=O)NCc2ccc(C)cc2)S(=O)(=O)c2c(C)[nH]c(=O)[nH]c2=O)cc1 | 6.73% |
| Cc1ccc(C(=O)N/C(=C\c2cccs2)C(=O)NCCCN2CCOCC2)cc1 | -61.4% |
| CCN(CC)S(=O)(=O)c1cccc(NC(=O)CNc2cccc(S(=O)(=O)N3CCCC3)c2)c1 | 5.46% |
| O=C(Nc1ccc2c(c1)OCO2)c1cnn2c(C(F)(F)F)cc(-c3ccco3)nc12 | 2.24% |
| COc1ccc(NS(=O)(=O)c2cccc(C(=O)NNC(=O)c3ccc(O)c(Cl)c3)c2)cc1 | -0.207% |
| COC(=O)c1sccc1NC(=O)Nc1cc(OC)ccc1OC | -57.4% |
| O=C(NNC(=S)Nc1ccc(Cl)c(Cl)c1)c1cccc([N+](=O)[O-])c1 | 36% |
| Cn1c(=O)[nH]c(=O)c2c1nc(Br)n2CC(O)COc1ccc(Cl)cc1 (stereo not drawn) | -63.6% |
| COc1ccc(N2CCN(C(=O)CSc3ncccc3-c3nc4ccccc4[nH]3)CC2)cc1 | -53.4% |
| Cc1ccn2cc(CNC(=O)c3ccc(Br)o3)nc2c1 | -38.6% |
| COc1ccc(CCNC(=O)COC(=O)COc2ccc(Cl)cc2)cc1OC | 7.05% |
| CCCCN(CC)C(=O)c1n[nH]c(=O)c2ccccc12 | 2.92% |
| O=C(COc1ccc2ccccc2c1)N1CCCC1 | -13.3% |
| COc1cc(OC)cc(C(=O)Nc2c(C)nn(-c3ccccc3)c2C)c1 | -3.27% |
| CN(Cc1ccccc1)Cc1nc2c(c(=O)n(C)c(=O)n2C)n1CCCc1ccccc1 | -50.3% |
| O=C(NCCc1nc2ccccc2[nH]1)/C(=C/c1ccco1)NC(=O)c1ccc(Br)o1 | -63.2% |
| CCn1cc([N+](=O)[O-])c(C(=O)N2N=C(c3ccc4ccccc4c3)CC2c2ccccc2O)n1 (stereo not drawn) | 3.19% |
| CCC1(OC(=O)CN)C(=O)OCc2c1cc1n(c2=O)Cc2cc3ccccc3nc2-1.Cl (stereo not drawn) | 8.16% |
| Cc1cc(C)c(S(=O)(=O)N2CCN(C(=O)C3COc4ccccc4O3)CC2)c(C)c1 (stereo not drawn) | -17% |

| SMILES | hERG current change (%, negative = inhibition) at 10uM |
| --- | --- |
| CCOC(=O)N1CCN(C(=O)C(CC(C)C)NS(=O)(=O)c2ccc(C)cc2)CC1 (stereo not drawn) | -4.14% |
| CCN(C(=O)CSc1n[nH]c(-c2cccs2)n1)C1CCS(=O)(=O)C1 (stereo not drawn) | 12.2% |
| CN(C)S(=O)(=O)c1cccc(NC(=O)c2cccc(S(=O)(=O)N3CCCCC3)c2)c1 | -27.9% |
| CCOC(=O)c1cc([N+](=O)[O-])sc1N | 2.1% |
| CCOC(=O)N1CCN(C(=O)c2cc(COc3cccc(C(F)(F)F)c3)on2)CC1 | -76.7% |
| CCOC(=O)c1c(C)oc2ccc(NS(=O)(=O)c3cccs3)cc12 | 6.47% |
| C=CCN1C(=O)S/C(=C/c2ccc(Sc3nc4ccccc4[nH]3)o2)C1=O | 3.61% |
| CC1=C/C(=N\OS(=O)(=O)c2ccccc2)C(C)=CC1=O | -9.37% |
| Cl.N=c1c2c(n(Cc3ccc(Cl)cc3)c3c1CCC3)CCC2 | -2.06% |
| COc1ccc(C2c3cc(OC)c(OC)cc3CCN2C(=O)c2ccccc2)cc1OC (stereo not drawn) | 2.95% |
| Cc1ccc(/C=N/N2CCN(Cc3ccccc3)CC2)s1 | -15.7% |
| CCOC(=O)COc1cccc2c(=O)n(CC(=O)N3CCN(C(=O)OCC)CC3)ccc12 | 7.65% |
| CCN(CC)S(=O)(=O)c1ccc(O)c(C(=O)OCC(=O)N2CCCC2)c1 | 11.4% |
| COc1ccccc1/C=C/C=N/NC(=O)CN1CCN(S(=O)(=O)c2ccc(C)cc2)CC1 | -50.2% |
| N#Cc1ccccc1Cn1cc(C(=O)c2ccccc2F)c2ccccc21 | 4.67% |
| COc1ccccc1C(=O)NC(=O)COC(=O)c1oc2ccccc2c1C | 1.8% |
| CC1CC(C)CN(S(=O)(=O)N2CCCC(C(=O)NCCCN3CCCCC3C)C2)C1 (stereo not drawn) | -9.36% |
| O=C(N/N=C/c1ccccn1)c1cc(Br)ccc1O | -54.9% |
| COc1ccc(S(=O)(=O)N(C)c2ccc(C(=O)NCc3ccncc3)cc2)cc1 | -18.8% |
| CCN(CC)S(=O)(=O)c1ccc(Cl)c(NC(=O)COC(=O)c2ccc(O)cc2)c1 | -21.4% |
| Cc1ccsc1/C=N/NC(=O)CN1CCN(Cc2ccccc2)CC1 | -8.1% |
| CN(C)CCCN(C(=O)c1ccc2c(c1)CCCC2)c1nc2c(F)cccc2s1.Cl | -70% |
| O=C(NC1CCCc2c1cnn2-c1cc(F)cc(F)c1)c1ccccn1 (stereo not drawn) | -52.4% |

| SMILES | hERG current change (%, negative = inhibition) at 10uM |
| --- | --- |
| NC(=S)N1OC[C@@H]2COc3ccc4ccccc4c3[C@@H]21 | 4.27% |
| Cc1ccc(C)c(S(=O)(=O)N2CCN(c3nc(CN4CCOCC4)nc4sc(C)c(C)c34)CC2)c1 | -57.1% |
| COc1cccc(CN2CCNC(=O)C2CC(=O)NCCc2ccccn2)c1 (stereo not drawn) | 9.8% |
| O=C(NCc1cccnc1)c1cc(Sc2ccccc2Cl)nc2ccccc12 | -5.45% |
| Cc1noc(C)c1S(=O)(=O)N1CCC(C(=O)NC2CCN(Cc3ccccc3)CC2)CC1 | -25% |
| CCOC(=O)N1CCC(N(CCN(C)C)C(=S)Nc2cccc(Cl)c2C)CC1 | 12.5% |
| CCOc1cc(/C=C2/N=C(c3ccc4c(c3)OCO4)OC2=O)ccc1OC(C)=O | 9.87% |
| O=C(CN1C(=O)CNC1=O)Nc1cccc(C(F)(F)F)c1 | 8.56% |
| COc1ccc(C2=CC(=O)C[C@H](c3ccc(Cl)cc3)C2)cn1 | -12.4% |
| Cc1ccc(-c2nc(CS(=O)CC(=O)NC3CCCC3)c(C)o2)cc1 (stereo not drawn) | -13.3% |
| CCCCn1nc(C(=O)NC2=NCCS2)c2ccccc2c1=O | -16.3% |
| Fc1ccccc1CNc1ncnc2sccc12 | 11.9% |
| Cc1ccccc1NC(=O)Cn1nc(-c2ccc(Cl)s2)ccc1=O | 13.6% |
| O=C(CSc1nnc2n(C3CCCCC3)c(=O)c3ccccc3n12)OC1CCCCC1 | -4.92% |
| COC(=O)c1cc2c(ccn2-c2ccc(F)cc2)n1Cc1cccc(OC)c1 | 0.0373% |
| CCn1cc2nc(SCC(=O)Nc3ccc(F)cc3F)n(Cc3ccccc3)c(=O)c2n1 | -40% |
| COc1ccc(CN2CCCC(C(=O)c3ccc(Cl)cc3)C2)c(OC)c1 (stereo not drawn) | -75.2% |
| C=CCOc1ccc2ccccc2c1CNn1cn[nH]c1=S | -8.17% |
| COc1ccc(CCC(=O)N2CCN(C(=O)c3ccccc3)CC2)cc1 | 5.76% |
| O=C(O)c1ccccc1C1Nc2ccccc2C(=O)N1CCCN1CCOCC1 (stereo not drawn) | 18.4% |
| Cc1ccccc1NC(=O)c1ccc(S(=O)(=O)C(F)F)cc1 | -27.6% |
